Laboratory results as given in PubChem BioAssay AID492972 (The Scripps Research Institute Molecular Screening Center, 2010).
About 930 (0.27%) of roughly 340,000 compounds were called active.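 The calls were made as follows: active = inhibition above the screen-wide average of all tested compounds plus 3 SD (cut at about 25% in these data); inactive = the rest.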 This excerpt belongs to a sample that is enriched for actives.

biological target: Platelet-activating factor acetylhydrolase IB subunit alpha1 (Homo sapiens) (UniProt Q15102); experiment: PAFAH1B3 enzyme inhibitors, primary screen, biochemical, fluorescence polarization, human (AID 492972); settings: recombinant PAFAH1B3, FP-rhodamine probe, at 3.39 µM, active compounds read high;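 also: 0% = enzyme with DMSO only and 100% = wells lacking PAFAH1B3 protein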
Sequence (Q15102 whole entry, looked up): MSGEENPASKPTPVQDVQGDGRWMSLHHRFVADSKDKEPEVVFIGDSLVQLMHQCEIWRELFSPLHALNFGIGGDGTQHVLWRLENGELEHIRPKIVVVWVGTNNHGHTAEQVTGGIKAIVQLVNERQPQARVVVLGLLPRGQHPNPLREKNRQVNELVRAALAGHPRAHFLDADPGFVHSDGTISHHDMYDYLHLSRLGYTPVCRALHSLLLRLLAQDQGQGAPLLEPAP

| Structure (SMILES) | inhibition |
| --- | --- |
| COc1ccc(N2C(=O)/C(=C/c3ccco3)C(=O)NC2=S)cc1 | 16.7% (inactive) |
| CCCCCn1c(=O)c(C(=O)NCc2ccccn2)c(O)c2ccccc21 | 4.97% (inactive) |
| COc1cc(Cn2c(N)c(C(=O)NCc3ccco3)c3nc4ccccc4nc32)cc(OC)c1OC | 9.25% (inactive) |
| CCOC(=O)c1c(N)n(Cc2ccccc2)c2nc3ccccc3nc12 | 36.2% (active) |
| COC(=O)N(c1ccc(OC)cc1)P1(=S)OCCC(C)O1 (stereo not given) | -0.56% (inactive) |
| O=C1NC(=O)N(c2ccc(F)cc2)C(=O)/C1=C/c1ccc2c(c1)CCCN2Cc1ccccc1 | 4.39% (inactive) |
| O=C(c1cc2nc(-c3ccccc3)cc(-c3ccccc3)n2n1)N1CCC2(CC1)OCCO2 | 1.81% (inactive) |
| COC(=O)C(O)(c1ccc(NC(=O)c2ccco2)c(OC)c1)C(F)(F)F (stereo not given) | -1.88% (inactive) |
| CC/C(=N\NC(=O)c1ccccc1O)c1c(O)n(Cc2ccccc2)c(=O)[nH]c1=O | 13.4% (inactive) |
| O=C1NC(=O)N(c2ccccc2)C(=O)/C1=C/c1ccc([N+](=O)[O-])s1 | 25.6% (active) |
